HT1080 IDH1KD tx: kills HT-1080 cells with IDH1 knockdown | Potency, µM (series often up to 46.1 µM), inactives show at the top dose activity, negative = toxicity, most hits filed as cytotoxic | hit rate 2% among 360,000 | HT-1080 IDH1 knockdown viability, ATP luminescence, 48 h | AID 686971;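 note: potency is the fitted concentration of half-maximal effect; 0% = DMSO wells and -100% = cell-free medium wells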
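% activity derives from luminescence (CellTiter-Glo), normalised to DMSO and no-cell wells. HT-1080-IDH1KD cells, 750/well, had 48 h compound exposure at 37 °C.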
HT1080-NT tox: kills 2HG-producing HT-1080-NT fibrosarcoma cells. HT-1080-NT fibrosarcoma viability, CellTiter-Glo ATP luminescence, 48 h. Potency, µM (titrated, usually from 46.1 µM), without a hit: at the top dose activity, negative = less viability, actives largely listed as cytotoxic. hit rate 1.6% among 360,000. AID 686970;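 note: NT is the 2HG producing partner of a matched IDH1 knockdown line; potency is the fitted concentration of half-maximal effect; 0% = DMSO-treated cells and -100% = media-only wells without cells; nearly all actives have a fitted effect of over 55% in size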
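HT-1080-NT; 750 cells/well; 5% FBS RPMI; 48 h compound, 37 degrees C; CellTiter-Glo luminescence; curve fitting and curve-class assignment.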
uPA generation: inhibitors of cell surface uPA generation | cell surface uPA generation assay, qHTS | Potency, µM (doses to about 38.3 µM), inactives show at the top dose activity change, negative = inhibition, usual class: inhibitors | hit rate 0.31% among 330,000; active = well fitted inhibition curve with a large enough effect; inconclusive = small, poorly fitted or top-dose-only effect; inactive = no such curve, though single readings can be large or run the other way; tested in mouse RAW 264.7 cells; note: potency is the fitted concentration of half-maximal effect; nearly all actives have a fitted effect of over 55% in size
IL1B secr inh: inhibitors of inflammasome signaling (IL-1 beta secretion); activity change, % at 57.5 µM; AID 743279; THP-1 LPS/ATP IL-1B secretion, AlphaLISA, 16 h; stronger effect = lower value; hit rate 4.7% among 360,000; in the data active = activity change below about -50%; inconclusive = mostly about -30% to -49%
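Secreted IL-1B measured by AlphaLISA bead assay after 16 h compound exposure of THP-1 cells; compounds (final up to 57.5 uM) added 1 h before LPS (250 ng/mL) and ATP (1.25 mM) stimulation; lower signal means less secretion.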
DT40 TDP1 CPT: DT40-hTDP1 cell growth loss with CPT; chicken DT40 Tdp1-/-;hTDP1 cells + 20 nM CPT, ATP luminescence, 48 h; Potency, µM (doses to about 46.2 µM), without a hit: top-dose activity change, negative = growth inhibition, usual class: inhibitors; hit rate 12% among 420,000; AID 686979; note: potency is the fitted concentration of half-maximal effect; nearly all actives have a fitted effect of over 55% in size
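Chicken DT40 Tdp1-/- cells complemented with human TDP1, 400 cells/well, exposed to compounds plus 20 nM camptothecin for at least 48 h at 37 C; viability read as ATP content by CellTiter-Glo luminescence.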
TDP1 cell noCPT: qHTS for Inhibitors of human tyrosyl-DNA phosphodiesterase 1 (TDP1): qHTS in cells in absence of CPT; DT40 Tdp1-/- hTDP1 cells, no CPT, ATP luminescence, 48 h; Potency, µM (highest dose often 46.2 µM), inactives show at the top dose activity change, negative = growth inhibition, usual class: inhibitors; hit rate 15% among 420,000; note: potency is the fitted concentration of half-maximal effect; nearly all actives have a fitted effect of over 55% in size
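Chicken DT40 Tdp1-/- cells stably complemented with human TDP1 were seeded at 400 cells/well with DMSO in place of 20 nM camptothecin. After compound pinning, cells grew at least 48 hr at 37 °C; viability read by CellTiter-Glo luminescence.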
Starred values were filed as active, the others as inactive; ? = inconclusive; · = no result shown; [ ] = dose if it differs, or a comment. Compounds with a hit are over-represented: about 19% of the library has one in this group of screens. Unless noted, calls come from the whole dose curve; as a rule, active = well fitted curve in the direction sought with a large enough effect; inconclusive = small, poorly fitted or top-dose-only effect, or another doubt; inactive = no such curve, though single readings can be large; an effect the other way counts as inactive or inconclusive. Unless noted, % is set by controls: 0 for no effect and ±100 for the full control effect.

SMILES	HT1080 IDH1KD tx	HT1080-NT tox	uPA generation	IL1B secr inh	DT40 TDP1 CPT	TDP1 cell noCPT
CC(=O)N1CCN(C(=O)c2cccc(S(=O)(=O)N3CCN(c4ccc(F)cc4)CC3)c2)CC1	-4%	0%	2%	8	-27%	-14%
CC[C@]12c3[nH]c4ccccc4c3CCN1C(=O)C(CC(=O)NCCN1CCOCC1)C[C@@H]2C(=O)N1CCN(C(=O)C2CC2)CC1 (some centres not stated)	9%	7%	11%	19	3%	-2%
CCCCC(=NCCc1c(C)[nH]c2ccc(OC)cc12)C1=C(O)CC(c2ccccc2)CC1=O (configuration not stated)	2.3µM*	?	-10%	9	4.1µM*	4.1µM*
Cc1sc(NC(=O)c2ccco2)c(C(Nc2ccccn2)c2ccccc2)c1C (configuration not stated)	-10%	-10%	0%	-51*	-15%	?
Cc1cc2nc(-c3ccccc3)c(Cc3cccc(Cl)c3)n2c(C)c1Br	-9%	1%	·	24	?	26µM*
Cc1ccc(S(=O)(=O)Oc2ccc(C3C4=C(CCCC4=O)OC4=C3C(=O)CCC4)cc2)cc1	4%	2%	3%	31	23µM*	16µM*
CC(CN1CCN(C)CC1)OC(=O)c1cccc(F)c1 (configuration not stated)	0%	6%	-1%	19	-7%	0%
COc1ccc(C(C)=O)cc1CSc1nnc(C)s1	4%	6%	-4%	-4	-17%	-8%
COc1ccc(Nc2nc(N)nc(CSC(=S)N3CCOCC3)n2)cc1	-25%	-8%	8%	-2	?	?
COc1ccccc1Oc1ccc(NC(=O)c2ccccc2)cc1	4%	8%	-1%	-8	-1%	-22%
O=S(=O)(c1ccccc1)N1CN(c2ccc(F)cc2F)c2nc3ccccc3nc21	-24%	-14%	8%	-7	?	26µM*
O=CNc1ccc2c(c1)Cc1cccc(NC=O)c1-2	-20%	-12%	0%	17	15%	-3%
CCOc1ccc(C(=O)NCC(c2cccs2)N(C)C)cc1 (configuration not stated)	9%	0%	9%	10	?	-19%
Cn1c2c(c(=O)[nH]c1=O)C(c1cccc(O)c1)C1=C(N2)c2ccccc2C1=O (configuration not stated)	?	-21%	-22%	19	7.3µM*	8.2µM*
COc1ccc(-c2cc3nc(C4CCN(C(=O)OC(C)(C)C)CC4)c(C(=O)O)cn3n2)cc1	-27%	1%[9.24 µM]	·	-14	?	?
O=C(Nc1cccc(-c2nc3ccccc3[nH]2)c1)c1c(F)cccc1F	·	·	·	·	15µM*	10µM*
N#Cc1c(-n2ncnc2-c2ccccc2Cl)sc2c1CCCCC2	·	·	·	·	-3%	-27%
COC(=O)/C=C\c1cc(O)ccc1O	·	·	·	·	0.6µM*	0.6µM*
O=C(O)c1cc(S(=O)(=O)N2CCCc3ccccc32)ccc1Cl	4%	15%	7%	24	-8%	0%
O=C(CC1Sc2ccccc2NC1=O)NNc1ccc(F)cc1 (configuration not stated)	7.3µM*	?	-8%	-5	-16%	-8%
Cc1nc2cc(-c3ccccc3)sc2c(=O)n1N	3.7µM*	3.7µM*	-11%	-6	16µM*	?
COC(=O)C1C2CC(C(Br)C2Br)C1C(=O)O (configuration not stated)	13%	13%	1%	-2	-5%	?
CN(C)c1ccc(NC(=O)c2ccc(COc3cccc(Cl)c3)o2)cc1	-11%	-14%	-4%	-14	21µM*	?
CC1=NN(C(=O)Cc2ccc([N+](=O)[O-])cc2)C(O)(c2cccnc2)C1 (configuration not stated)	?	?	·	-17	18µM*	?
COc1ccc(OC)c(NC(=O)Nc2nc(C(N)CCc3ccccc3)cs2)c1 (configuration not stated)	21µM*	?	·	·	7.3µM*	9.2µM*

Screening data deposited in PubChem BioAssay by National Center for Advancing Translational Sciences (NCATS).
